High-throughput results as filed in PubChem BioAssay.
This is a sample that favours compounds with a hit; in the whole collection about 3% have one here.
HIF-2a inh: HIF-2a reporter inhibitors, primary screen, luminescence, 786-0 RCC cells | 786-0 RCC cells HIF-2a reporter, luciferase luminescence, overnight | inhibition, % at 18.8 µM | 360,000 compounds, 0.72% hits;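 active = inhibition of the luminescence signal of 40% or more relative to plate controls, in a single-dose primary screen at 18.75 µM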
CF NFkB inh: inhibitors of PAF-induced NF-kB signaling, primary screen, cell-based, GFP fluorescence, uHTS | AID 588850, 2011 | 360,000 compounds, 0.86% hits | inhibition, % at 5 µM | KKLEB NF-kB-GFP reporter, GFP fluorescence overnight;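 active = at least 50% inhibition at 5 µM, scaled per plate between neutral and stimulator controls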;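 note: PAF is a Pseudomonas aeruginosa culture filtrate used as stimulus; plate controls were PAF-stimulated DMSO wells for no effect and unstimulated DMSO wells for full effect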
ABHD5-PLIN5 inh: ABHD5-PLIN5 interaction inhibitors, primary screen, cell lysate, split luciferase complementation, luminescence | inhibition, % at 4 µM | 360,000 compounds, 0.78% hits | Split G. princeps luciferase complementation, 4 h;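 active = inhibition above the mean inhibition across every tested compound plus 3 SD, cut at about 22% in these data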;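 note: 0% = DMSO only wells and the 100% control is not disclosed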
KKLEB tox: cytotoxicity in KKLEB CF airway cells, primary screen, cytotoxicity control for CF NF-kB inhibitor project, cell-based, uHTS, fluorescence assay plates; KKLEB CF airway cells viability, ATPlite luminescence, overnight; hits give low values; cells stimulated with P. aeruginosa culture filtrate; activity change (cytotoxicity), % at 5 µM; 360,000 compounds, 0.36% hits;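 active = corrected activity change at or below -50% at 5 µM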
Peg3 promoter: Peg3 promoter-driven luciferase inhibitors, primary screen, cell-based, HeLa, luciferase luminescence; inhibition, % at 20 µM; HeLa PEG-Prom luciferase reporter, overnight; 360,000 compounds, 1.7% hits;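 active = inhibition of at least 50% at 20 µM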
MITF TRPM1 inh: inhibitors of MITF-dependent TRPM1 promoter reporter, primary screen, cell-based, SK-MEL-5, single point, luciferase | SK-MEL-5 TRPM1 promoter luciferase, 24 h | inhibition, % at 12.5 µM | 330,000 compounds, 0.83% hits | AID 488899, 2010;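 active = mean inhibition across replicates of 60% or more, whatever share of single replicates reaches that level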
ABHD5-PLIN5 conf: ABHD5-PLIN5 interaction inhibitors, confirmation, biochemical, luminescence; AID 651612, 2012; shares compounds with ABHD5-PLIN5 inh; inhibition, % at 4 µM; 2,200 compounds, 67% hits; in the data active = inhibition above about 23%;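 note: 0% = DMSO vehicle wells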
HNF4 split-luc: HNF4 dimerization inhibitors, counter-screen for ABHD5-PLIN5 interaction inhibitor project, biochemical, split-luciferase complementation, luminescence | shares compounds with ABHD5-PLIN5 inh | inhibition, % at 4 µM | 2,200 compounds, 77% hits | AID 651674, 2012;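 active = mean inhibition across replicate wells exceeding the computed hit threshold, cut at about 13% in these data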;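 note: light from luciferase halves that rejoin when HNF4 fusion proteins dimerize; 0% = DMSO only wells and the 100% control is not given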
Target sequence (P41235 whole entry, looked up, the tested form may be a part): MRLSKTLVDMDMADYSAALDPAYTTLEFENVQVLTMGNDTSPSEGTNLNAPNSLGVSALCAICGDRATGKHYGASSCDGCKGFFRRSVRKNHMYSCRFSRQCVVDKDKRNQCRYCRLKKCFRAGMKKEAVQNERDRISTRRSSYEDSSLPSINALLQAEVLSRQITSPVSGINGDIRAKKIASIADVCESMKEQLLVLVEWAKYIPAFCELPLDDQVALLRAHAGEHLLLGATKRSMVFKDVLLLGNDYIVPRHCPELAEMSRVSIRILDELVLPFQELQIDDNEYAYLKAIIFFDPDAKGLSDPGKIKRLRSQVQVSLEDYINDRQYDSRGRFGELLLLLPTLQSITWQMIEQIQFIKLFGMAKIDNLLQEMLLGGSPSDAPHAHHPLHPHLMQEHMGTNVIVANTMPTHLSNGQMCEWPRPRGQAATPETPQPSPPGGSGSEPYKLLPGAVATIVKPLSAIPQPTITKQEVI
* hit, by the source's call; nt = not tested or not shown.

SMILES	HIF-2a inh	CF NFkB inh	ABHD5-PLIN5 inh	KKLEB tox	Peg3 promoter	MITF TRPM1 inh	ABHD5-PLIN5 conf	HNF4 split-luc
OC(CNCC1CCCO1)COc1ccc(OCC(O)CNCC2CCCO2)cc1 (stereo not given)	14	3	5	3	-1	1	nt	nt
O=C(NC(c1ccc(F)cc1)c1cnccn1)C1CCN(CCOc2ccc(Cl)cc2Cl)CC1 (stereo not given)	-9	-6	8	-8	0	nt	nt	nt
Cc1cc(OCC(=O)OC(C)C(=O)NC2CC2)c(C(C)C)cc1Cl (stereo not given)	6	0	-1	1	9	nt	nt	nt
Nc1nc2c(ncn2-c2ccccc2)c(=O)[nH]1	-4	14	-2	0	7	7	nt	nt
CCCS(=O)(=O)NC(=O)C1(C)CCCN(C(=O)c2cc3ccccc3s2)C1 (stereo not given)	8	-36	0	21	10	nt	nt	nt
COc1ccc(S(=O)(=O)N2CCCCCC2)cc1C(=O)N(CC(C)C)C1CCS(=O)(=O)C1 (stereo not given)	2	-5	13	10	3	8	nt	nt
O=C(O)[C@H](Cc1ccccc1)N1C(=O)c2c(Cl)c(Cl)c(Cl)c(Cl)c2C1=O	10	7	71*	-3	-6	nt	-7	4
CC(=O)Nc1sc(C)c(C)c1C(=O)OCC(=O)Nc1ccccc1	-37	4	0	-5	18	-17	nt	nt
COc1ccc(Cl)cc1N/C(N)=N/c1nc(CSc2ccc(C)cc2)cc(=O)[nH]1	-12	8	104*	-14	4	3	3	5
COc1ccc(NC(=O)c2cc(-c3sc(NC(=O)c4ccccc4)nc3C)n(CCO)n2)cc1	-13	nt	3	nt	nt	nt	nt	nt
COc1ccc(OCC(O)CN2CCC(CN3C(=O)c4cccc5cccc(c45)C3=O)CC2)cc1 (stereo not given)	6	-17	25*	-4	12	-2	6	3
COc1cc(C(CCN2CCCC(C)C2)c2c(OC)cc(OC)c3c(-c4ccccc4)cc(=O)oc23)cc(OC)c1OC (stereo not given)	13	3	27*	-6	87*	90*	9	7
O=C(/C=C/c1ccccc1[N+](=O)[O-])c1ccc(F)cc1	-122	6	34*	3	107*	-2	86*	83*
CCOC(=O)c1c(C)[nH]c(C)c1S(=O)(=O)NC(CC)CN1CCOCC1 (stereo not given)	10	17	-3	-4	-10	4	nt	nt
Cc1ccccc1C(=O)Nc1ccnn1C1CCN(C2CCSCC2)CC1	25	6	7	-5	-4	-1	nt	nt
O=C(Oc1ccc(Br)cc1C(=O)/C=C/c1ccccc1F)c1ccco1	19	12	73*	-10	50*	15	99*	93*
Nc1nonc1C(=O)NCCNC(=O)c1cccc(Cl)c1	6	6	3	-1	13	8	nt	nt
O=C1CCN(Cc2ccc([N+](=O)[O-])cc2)CCN1[C@H](CO)c1ccccc1	8	0	-1	0	3	-1	nt	nt
CC[C@H](C)[C@@H](CN[C@H](CCCCNC)CNC)NCC1CCCC1	11	0	5	2	-9	3	nt	nt
O=C(Nc1ccnn1C1CCN(Cc2cc(Cl)ccc2O)CC1)C1CC1	10	1	3	4	-13	4	nt	nt
CCC[C@@H](CN1CCC[C@H]1CN1C(N)=NC[C@@H]1Cc1ccccc1)N1C[C@@H]([C@H](C)CC)N(CCc2ccc(Cl)c(Cl)c2)C1=N	6	-2	26*	13	-1	-4	12	3
Cc1cccc(C(=O)OCC(=O)NCCNC(=O)COC(=O)c2cccc(C)c2C)c1C	5	-9	-5	6	16	8	nt	nt
COc1ccc(S(=O)(=O)Nc2cc3c4c(c2)CCN4C(=O)CC3)cc1	-16	-20	-5	10	-32	-8	nt	nt
COc1ccc(NC(=O)/C(Cl)=C(/Cl)S(=O)Cc2ccccc2)cn1 (stereo not given)	94*	88*	95*	-95*	105*	104*	97*	103*
Cc1onc(-c2ccccc2)c1C(=O)NCc1ccc(Cl)cc1	-1	16	2	-19	2	-2	nt	nt
SMILES	HIF-2a inh	CF NFkB inh	ABHD5-PLIN5 inh	KKLEB tox	Peg3 promoter	MITF TRPM1 inh	ABHD5-PLIN5 conf	HNF4 split-luc
O=C(NCc1ccccc1)C(c1cc2ccccc2o1)n1c(=O)c(-c2ccco2)nc2ccccc21 (stereo not given)	-162	nt	91*	nt	nt	nt	62*	15*
CC(NC(=O)/C=C/c1ccco1)c1nc2ccccc2n1Cc1ccccc1F (stereo not given)	0	3	35*	2	8	-2	13	12
O=C(O)c1cccc(N2C(=O)C=CC2=O)c1	15	-5	37*	-1	13	nt	44*	104*
CCOC(=O)c1cc(C#N)c(N2CCCNCC2)nc1C(F)(F)F	8	-4	3	0	17	9	nt	nt
CCCNC(=O)c1ccc2snnc2c1	17	11	6	1	6	5	nt	nt
O=C(Nc1ccccc1)C1Cc2c(-c3ccc(Cl)cc3)ccnc2O1 (stereo not given)	4	-6	6	-2	9	nt	nt	nt
O=[N+]([O-])c1ccc(S(=O)(=O)NCCS(=O)(=O)N2CCN(c3ccccc3)CC2)cc1	8	6	0	-7	12	16	nt	nt
CCCCOC(=O)Nc1cc(C(=O)OC)ccc1C(=O)OC	13	-13	28*	7	22	-12	43*	5
COc1cccc(-c2sc3ccccc3c2-c2ccc(OCCN3CCCCC3)cc2)c1	15	29	29*	-46	84*	-8	9	-6
O=C(CCC(=O)N(CC(=O)NC1CCCCC1)Cc1cccs1)Nc1ccccn1	5	-10	-3	-24	25	-13	nt	nt
Cn1c(CCN2CCCC2)nc2cc(NS(=O)(=O)c3ccc(Cl)cc3)ccc21	16	38	27*	-24	28	16	18	16*
O=C(Nc1ccccc1N1CCCCC1)c1ccc([N+](=O)[O-])o1	10	-13	-10	-18	37	27	nt	nt
CC1CCN(S(=O)(=O)c2ccc(NC(=O)Cn3nnc(-c4ccccc4)n3)cc2)CC1	18	-18	26*	-15	26	8	53*	-1
